Data reported in PubChem BioAssay AID893 (National Center for Advancing Translational Sciences (NCATS), 2007).
Where “and” joins values, the source holds several entries; their conditions need not be identical. Identical values can stand only once. In all, about 75,000 compounds went through this assay and about 5,700 (7.6%) were called active. A call without a number means that no potency is given here. Not shown: some 7% with an inconclusive outcome. The sample as a whole holds a higher share of actives than the screen did. A number with no mark means an inactive call. Calls come from the whole dose curve; as a rule, active = well fitted inhibition curve with a large enough effect; inconclusive = small, poorly fitted or top-dose-only effect; inactive = no such curve, though single readings can be large or run the other way.

target: 3-hydroxyacyl-CoA dehydrogenase type-2 (Homo sapiens) (UniProt Q99714); assay: qHTS Assay for Inhibitors of HSD17B4, hydroxysteroid (17-beta) dehydrogenase 4; conditions: recombinant HSD17B10, NADH fluorescence kinetic; series mostly up to 57.1 µM;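 note: the protocol describes HADH2 (HSD17B10) and not the HSD17B4 of the title; nearly all actives have a fitted effect of over 70% in size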
How it was run: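 His-tagged E. coli-expressed HADH2 at 20 nM in 100 mM Tris-HCl pH 9.0 with 0.01 % Tween-20, preincubated 15 min with compound at room temperature. Reaction with 1 mM NAD+ and 90 uM beta-hydroxybutyryl coenzyme A; NADH fluorescence (360/450 nm) read kinetically over 4 min, last minus first point.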
Potency is the fitted concentration of half-maximal effect.

Row | SMILES | Potency | activity change, negative = inhibition
1 | O=C(NC1CCCCC1)c1ccc2c(=O)n(CC3CCCO3)c(=O)[nH]c2c1 (configuration not stated) | 31.6 µM (active) | –
2 | CC(=O)Nc1nc(C)c(Cc2ccccc2)c(=O)[nH]1 | inactive | –
3 | CNC(=O)c1c(NC(=O)c2ccc(S(=O)(=O)N3CCOCC3)cc2)sc2c1CCC2 | inactive | –
4 | COCCn1nnnc1C(c1cc2ccc(OC)cc2[nH]c1=O)N1CCc2ccccc2C1 (configuration not stated) | inactive | –
5 | Cc1cc(NC(=O)CSc2nnc(-c3ccc(Cl)s3)o2)no1 | 31.6 µM (active) | –
6 | O=c1c(-c2ccc(F)c(F)c2)nc2cncnc2n1-c1ccccc1 | inactive | –
7 | O=C(C1CCCO1)N1CCC(c2nc3ccccc3[nH]2)CC1 (configuration not stated) | inactive | –
8 | CCOc1ccc(NC(=O)CSc2nc3c(c(=O)n2-c2ccccc2OC)SCC3)cc1 | inactive | –
9 | Cn1nnc2cc(C(=O)NCCC3=CCCCC3)ccc21 | inactive | –
10 | COC(=O)c1cn(-c2ccccc2)nc1-c1cccnc1 | inactive | –
11 | COc1ccc(N2C(=O)c3cccc4cccc(c34)C2=O)nn1 | 31.6 µM (active) | –
12 | O=C(CCCN1C(=O)C2C3C=CC(C3)C2C1=O)N1CCN(c2ccccc2)CC1 (configuration not stated) | inactive | –
13 | CCCOC(=O)c1[nH]c2c(c1C)C(=O)CC(c1cc(OC)c(OC)c(OC)c1)C2 (configuration not stated) | inactive | –
14 | CC1CCN(Cc2nc3c(c(=O)n(C)c(=O)n3C)n2CCc2ccccc2)CC1 | inactive | –
15 | CCC1=C(OC(=O)N(CC)CC)N2C(=O)OC(=NCCc3c[nH]c4ccccc34)[C@]2(C)[C@H]2C1=CC[C@H]1C(=O)N(CC)C(=O)[C@H]12 | inactive | –
16 | CCOC(=O)CCCNC(=O)CN1C(=O)NC(CCc2ccccc2)C1=O (configuration not stated) | inactive | –
17 | O=C(Nc1ccccc1F)C1C2C=CC3(O2)C1C(=O)N(c1cccnc1)C3C(=O)NC1CCCCC1 (configuration not stated) | inactive | –
18 | O=C(NCc1ccc(Cl)cc1)c1cc2c(nc3sccn32)s1 | 20 µM (active) | –
19 | CC(Cc1ccccc1)C(=O)N(C)Cc1ccccc1 (configuration not stated) | inactive | –
20 | CCCC(=O)Nc1cccc(-c2cn3ccsc3n2)c1 | inactive | –
21 | CC(C)(C)C(=O)CCN1C(=O)C2(OCCO2)c2ccccc21 | inactive | –
22 | C=CCn1c(COc2cccc3cccnc23)nnc1SCC(=O)OC | 31.6 µM (active) | –
23 | O=c1c2ccccc2oc2nc3n(c(=O)c12)CCCS3 | 25.1 µM (active) | –
24 | Nc1ccc(-c2nnc(-c3ccc(-c4ccccc4)cc3)o2)cc1 | 5.01 µM (active) | –
25 | CCOC(=O)c1c(NC(=O)CCC(=O)NCc2ccco2)sc2c1CCCC2 | inactive | –
26 | COc1cccc(Cn2c(=O)c(CCc3ccccc3)nc3cnc(N(C)C)nc32)c1 | 25.1 µM (active) | –

Row | SMILES | Potency | activity change, negative = inhibition
27 | Cc1ccc(NC(=O)CCN2CCc3ccccc3C2)cc1 | inactive | –
28 | COc1ccccc1Nc1ncc(C(C)=O)c(C)n1 | inactive | –
29 | CC1(C)Cc2cccc(OCC(=O)Nc3nccs3)c2O1 | inactive | –
30 | Cc1ccccc1NC(=O)Cc1nnc(SCC(=O)N2CCN(c3ccccc3)CC2)n1C | inactive | –
31 | Cc1nc(C)c(C(=O)Nc2cccc(C)c2C)o1 | inactive | –
32 | O=C(N1CCOCC1)N(Cc1ccccc1)c1ccccn1 | inactive | –
33 | N[C@@H](C(=O)O)c1ccc(P(=O)(O)O)cc1 | inactive | –
34 | O=C(CN1CCN(C(=O)c2ccco2)CC1)Nc1ccc(Cl)c(C(F)(F)F)c1 | inactive | –
35 | Cc1occc1C(=O)Nc1cccc(Cn2cccn2)c1 | inactive | –
36 | O=C1CC(c2cccc(Br)c2)C2=C(CCCC2=O)N1 (configuration not stated) | inactive | –
37 | CN(C)C(=O)/N=N\C(=O)N(C)C | inactive | –
38 | CC(C)(C)NC(=O)NC(=O)COC(=O)Cn1c(C(F)(F)F)nc2ccccc21 | inactive | –
39 | Cc1ccc2c(NC(=O)C3CC3)cccc2n1 | inactive | –
40 | CC(C)N(CCNC(=O)c1ccc(-n2c(=O)c(=O)[nH]c3ccccc32)cc1)C(C)C | inactive | –
41 | CCCCC(=O)Nc1ccc2c(c1)OCCO2 | inactive | –
42 | COc1ccc(-c2c3c(=O)n(C)c(=O)n(C)c3cn2-c2cccc(OC)c2)cc1 | inactive | –
43 | O=S(=O)(CCc1nc2ccccc2o1)c1ccc(Cl)cc1 | inactive | –
44 | Cn1cc(-c2nc3cncnc3n(-c3ccccc3)c2=O)c2ccccc21 | inactive | –
45 | Cc1ccc(Oc2nc3ccccc3n3c(C)nnc23)cc1 | inactive | –
46 | CCN(Cc1nc2ccccc2c(=O)[nH]1)Cc1cc(=O)oc2cc(C)c(C)cc12 | inactive | –
47 | COc1ccc(CC(=O)Nc2ccc(-c3nnc(-c4ccccc4)o3)cc2)cc1 | 12.6 µM (active) | –
48 | CCOC(=O)CN(C(=O)CN1CCOCC1)c1ccc(Br)cc1 | inactive | –
49 | COc1ccc(N2C(=O)C3CCCN3C2c2cc(OC)c(OC)cc2OC)cc1 (configuration not stated) | inactive | –
50 | COc1ccc(C(CC(=O)O)NC(=O)Cc2ccccc2)cc1 (configuration not stated) | inactive | –
51 | COCCn1c(=O)c(CCc2ccccc2)nc2cnc(N3CCNCC3)nc21 | 31.6 µM (active) | –
52 | CCOc1nc(-c2ccc(OC)cc2)ccc1-c1noc(-c2cc(OC)c(OC)c(OC)c2)n1 | 3.16 µM (active) | –

Row | SMILES | Potency | activity change, negative = inhibition
53 | O=C(c1ccccc1)N1CCN(C(=O)N2CCCCC2)CC1 | inactive | –
54 | CCn1c(COc2cccc(OC)c2)nnc1SCC(=O)N1CCOCC1 | inactive | –
55 | CCn1cc(C(=O)NC2CCCCCC2)c(=O)c2cc(S(=O)(=O)N3CCCCC3)ccc21 | inactive | –
56 | COc1cc(-c2nc(S(=O)(=O)c3ccc(Cl)cc3)c(N(C)C)o2)cc(OC)c1OC | inactive | –
57 | Cc1ccc(C(=O)Nc2nnc(-c3cccs3)s2)cc1C | 25.1 µM (active) | –
58 | Cc1ccc(NC(=O)C2CCCN(S(=O)(=O)c3c(C)noc3C)C2)c(C)c1 (configuration not stated) | inactive | –
59 | COc1ccccc1N1CCN(C(=O)c2cc3c(-c4ccc(Cl)cc4)nn(C)c3s2)CC1 | inactive | –
60 | O=C(CN1C2CCC1CC(NC(=O)C1CC1)C2)NCc1ccccc1 (configuration not stated) | inactive | –
61 | C/C(O)=C\c1nc(=O)c2c(C)cc(C)nc2n1-c1ccccc1 | inactive | –
62 | COc1ccc(Cn2cccc(NC(=O)Nc3ccc(C#N)cc3)c2=O)cc1 | 15.8 µM (active) | –
63 | CCCn1nnc2sc3c(c2c1=O)CCC(C)C3 (configuration not stated) | inactive | –
64 | CCOC(=O)C1CCN(C(=O)c2oc3ccc(S(=O)(=O)N4CCCCCC4)cc3c2C)CC1 | inactive | –
65 | CCCOc1cccc(C(=O)Nc2nnn(CCC)n2)c1 | inactive | –
66 | Cc1noc(NS(=O)(=O)c2ccc(NC(=O)C34CCC(CC3)C4)cc2)c1C | inactive | –
67 | Cn1c(CCN2CCCCCC2)nc2cc(NC(=O)Nc3ccccc3)ccc21 | 25.1 µM (active) | –
68 | COc1ccc(C2CC(=O)C=C(NCC3CCCO3)C2)cc1 (configuration not stated) | inactive | –
69 | CC(=O)Nc1cccc(-c2cnc3ccccc3n2)c1 | inactive | –
70 | Cc1nc(NC(=O)C23CCC(C)(C(=O)O2)C3(C)C)sc1C (configuration not stated) | inactive | –
71 | CCOC(=O)CSc1nnc(CNC(=O)c2cccs2)n1-c1cc(OC)ccc1OC | inactive | –
72 | Cn1c(SCC(=O)N2CCOCC2)nnc1-c1ccc(NC(=O)c2ccccc2F)cc1 | inactive | –
73 | Cc1nn(CC(=O)Nc2ccc3c(c2)nc(CN2CCCCC2)n3C)c(=O)c2ccccc12 | inactive | –
74 | CC1(C)OC2CO[C@]3(COS(N)(=O)=O)OC(C)(C)OC3C2O1 (some centres not stated) | inactive | –
75 | CCOC(=O)C1C(=O)NC(N2CCN(c3ccccc3)CC2)=NC1c1ccco1 (configuration not stated) | inactive | –
76 | O=C(Cn1cc2c(n1)CCCCC2)NCCN1CCOCC1 | inactive | –
77 | CC1CCN(c2oc(-c3ccccc3F)nc2C#N)CC1 | 31.6 µM (active) | –
78 | O=C(CSc1nnc(-c2ccccc2)o1)N1CCOCC1 | inactive | –

Row | SMILES | Potency | activity change, negative = inhibition
79 | C[C@@H](N)[C@@H](C)Cc1ccccc1 | – | 4.93% [at 11.4 µM]
80 | O=C1c2cccc3cccc(c23)N1CN1CCN(c2ccccn2)CC1 | inactive | –
81 | Cc1c(C)c2c(c(C)c1O)CC[C@@](C)(CN1CCN(c3cc(N4CCCC4)nc(N4CCCC4)n3)CC1)O2 | inactive | –
82 | COc1cccc(N2CCN(C3CC(=O)N(c4ccc(Cl)cc4)C3=O)CC2)c1 (configuration not stated) | inactive | –
83 | COC(=O)C1C(=O)CC(C)(O)C(C(=O)OC)C1c1ccc2c(c1)OCO2 (configuration not stated) | inactive | –
84 | CCOC(=O)Cc1csc(NC(=O)Nc2ccccc2)n1 | inactive | –
85 | O=C(c1c(Cl)nc2sccn12)N1CCCc2ccccc21 | inactive | –
86 | Cc1ccc(-c2nn(CC(C)(C)C)c3ncnc(N)c23)cc1 | inactive | –
87 | Cc1cc(C)n(-c2nc(SCC(=O)N3CCCC3)c3c4c(sc3n2)CCCC4)n1 | inactive | –
88 | CN(CCOc1ccc(CC2SC(=O)NC2=O)cc1)c1ccccn1 (configuration not stated) | 31.6 µM (active) | –
89 | CC(C)(C)Nc1c(N)c(=O)oc2ccccc12 | inactive | –
90 | C[C@@H](c1ccccc1)N1C(=O)[C@H]2[C@H]3[C@H](O)[C@H](O)C/C(=N/OC[C@@H](O)COCc4ccco4)[C@@H]3CC[C@@H]2C1=O | – | 1.97% [at 11.4 µM]
91 | c1coc(-c2nc3nc4ccccc4n3nc2-c2ccco2)c1 | inactive | –
92 | CC(C)[C@H](CO)Nc1nc(Nc2cc(N)cc(Cl)c2)c2ncn(C(C)C)c2n1 | inactive | –
93 | Cc1cccc2cc(CN(Cc3nnnn3Cc3ccccc3)C3CCCC3)c(=O)[nH]c12 | 31.6 µM (active) | –
94 | COc1ccccc1-c1nc(N2CCN(C)CC2)c2ccccc2n1 | inactive | –
95 | CCOC(=O)c1c(NC(=O)c2cccs2)sc(C)c1C | inactive | –
96 | COc1ccc(/C=C/NC(=O)Cc2ccc(OC)c(OC)c2)cc1 | – | -1.94% [at 11.4 µM] and 1.41% [at 11.4 µM]
97 | COc1ccc(Br)cc1S(=O)(=O)N1CCN=C1C | inactive | –
98 | COc1ccc2oc(=O)c(C(=O)N3CCN(c4ccccc4F)CC3)cc2c1 | 25.1 µM (active) | –
99 | COC(=O)c1ccc2c(=O)n(CC3CCCO3)c(=S)[nH]c2c1 (configuration not stated) | inactive | –
100 | Cn1nc(-c2ccc(Cl)cc2)c2cc(C(=O)NCc3ccco3)sc21 | 31.6 µM (active) | –
101 | O=C(NCCc1ccc(Cl)cc1)C1CC(=O)N(C2CCCCC2)C1 (configuration not stated) | inactive | –
102 | CCCN(C/C=C\I)[C@@H]1CCc2cccc(O)c2C1 | inactive | –
